# The entries come from a sample that favours hits as a whole.
# TTR transcr act: TTR transcription activators in neuroblastoma reporter cells, primary screen, cell-based, luminescence, SH-SY5Y, TTR promoter Gaussia luciferase | activation, % at 16.7 µM | 92,000 compounds, 1.3% hits | 100% = recombinant luciferase protein wells | AID 1117267, 2014;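 active means activation above the mean of all tested compounds plus 3 SD, cut at about 9.5% in these data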;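 further: cells exposed to compounds for one day before reading; 0% = median of all test compound wells on the plate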
# TTR inh HuH7: TTR promoter reporter inhibitors in hepatoma cells, counter-screen for TTR transcription activator project, cell-based, luminescence, HuH7 hepatoma. shares compounds with TTR transcr act. HuH7 TTR promoter-Gaussia luciferase reporter. inhibition, % at 16.7 µM. 1,100 compounds, 4% hits. AID 1117279, 2014;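 active means average inhibition above the solvent-only control wells' mean plus 3 SD, cut at about 15% in these data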;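 further: 0% = cells with DMSO only and 100% = cells with inhibitor control FD; inhibitors lower well luminescence so higher value means more inhibition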
# TTR act confirm: TTR transcription activators, retest, confirmation, cell-based, luminescence, SH-SY5Y, triplicate; SHSY5Y TTR promoter Gaussia luciferase; 100% = purified Lucia enzyme wells, no cells; activation, % at 16.7 µM; 1,100 tested, under 10 active; AID 1117280, 2014; shares compounds with TTR transcr act;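 active means mean activation above a set limit taken from the earlier primary screen, cut at about 11% in these data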;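 further: 0% = DMSO-treated cells and 100% = recombinant Lucia luciferase without cells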
# * marks the source's active call; other numbers are inactive results.
SMILES,TTR transcr act,others
COC(=O)CC1C(=O)NCCN1C(=S)Nc1cccc(C)c1 (stereo unspecified),2,
O=C(Cc1cccc(NC(=O)C2CCCN(C(=O)C3CC3)C2)c1)Nc1ccc(C(=O)N2CCCCC2)cc1 (stereo unspecified),1,
COc1ccc([N+](=O)[O-])c(OC)c1C(=O)NC(=O)Nc1c(F)cc(F)cc1F,126*,TTR inh HuH7=-7;TTR act confirm=0
CC1CCN(C(=O)c2ccc(COc3ccccc3Cl)o2)CC1,-4,
COC(=O)[C@]12C[C@H](CC(=O)N3CCN(C(=O)c4ccco4)CC3)C(=O)N(Cc3cccc4ccccc34)C1=C[C@H](C(C)C)O[C@@H]2C1CC1,1,
COc1ccc(Cc2nnc(NC(=O)c3cccs3)s2)cc1OC,15*,TTR inh HuH7=-30;TTR act confirm=0
CC(NC(=O)c1ccco1)C(=O)OCc1cccc(C(F)(F)F)c1 (stereo unspecified),11*,TTR inh HuH7=-10;TTR act confirm=1
CC(C)CNC(=S)NC(=O)c1csc([N+](=O)[O-])c1,-2,
COc1cccc(OC)c1NC(=O)NC(=O)c1c(OC)c(Br)cc([N+](=O)[O-])c1OC,-1,
Cc1[nH]c2ccccc2c1C(=O)CN1CCCC1,0,
Cn1c(SCc2nc3ccccc3s2)nnc1-c1cccs1,-4,
COc1ccc(Sc2nnc(-c3ccccc3)cc2C#N)cc1,10*,TTR inh HuH7=2;TTR act confirm=-1
COc1ccc(NC(=O)c2cccc([N+](=O)[O-])c2)cc1,3,
CCN1CCCCC(NC(=O)c2ccccc2OC)C1=O (stereo unspecified),0,
COc1ccc(S(=O)(=O)NC(C)C(=O)Nc2ccccc2F)cc1 (stereo unspecified),0,
COc1n[nH]c(C(=O)Nc2cc(F)ccc2C)c1[N+](=O)[O-],10*,TTR inh HuH7=-15;TTR act confirm=-1
O=C(N1CCC(n2nc(-c3ccccc3)oc2=O)CC1)C1(c2ccccc2)CCCC1,0,
Cc1ccc(S(=O)(=O)c2nc(-c3ccco3)oc2SCC(N)=O)cc1,0,
NC(=NC(=O)/C=C/c1ccccc1Br)N(CC#Cc1ccccc1)CC#Cc1ccccc1,-1,
Cc1ccnc(SCc2cc(=O)c(OC(=O)c3ccc(C)c([N+](=O)[O-])c3)co2)n1,-1,
O=C(O)C1CCCCC1C(=O)Nc1ccc(F)c(F)c1 (stereo unspecified),12*,TTR inh HuH7=-7;TTR act confirm=0
Cc1ccc(CCNC(=O)CN(C)S(=O)(=O)c2ccc3c(c2)c(=O)n(C)c(=O)n3C)cc1,0,
C#CCNC(=O)C[C@H]1C[C@@]2(C(=O)OC)C(=C[C@H](C(C)C)O[C@@H]2C2CC2)N(Cc2ccc3c(c2)OCO3)C1=O,3,
COc1ccc(C)cc1NC(=O)COC(=O)C1CCN(C(=O)c2ccc(Cl)cc2)CC1,15*,TTR inh HuH7=-11;TTR act confirm=1
CCOC(=O)C1CCN(C(=O)C(C)(C)NC(=O)Nc2ccc3c(c2)CCC3)CC1,-2,
SMILES,TTR transcr act,others
COc1cc(OC)cc(-c2csc(N3CCC(C(N)=O)CC3)n2)c1,1,
O=C(OCc1cn(Cc2ccccc2)nn1)N1CCCC1,3,
CCOC(=O)Cc1csc(SCC(=O)N2CCN(c3ccc(OC)cc3)CC2)n1,0,
CC1CCC(=O)N(CCSc2ccccc2)CC1 (stereo unspecified),-3,
CCC(c1nnnn1Cc1cccs1)N1CCN(C2CCCC2)CC1 (stereo unspecified),0,
CCCCC(Sc1nc(N)c(NC(=O)c2ccc(OCC)cc2)c(=O)[nH]1)C(=O)O (stereo unspecified),1,
O=C(COC(=O)CCSc1ccccc1)Nc1ccc(F)cc1Cl,0,
C[C@@H]1[C@@H](O)C[C@@]2(C[C@H](O)c3cc(Cl)ccc3O2)O[C@H]1c1ccccc1Cl,-3,
CCCN(N=Nc1cccc([N+](=O)[O-])c1)c1cccc([N+](=O)[O-])c1,-2,
CCCCNc1nc2sc3c(c2c(=O)n1-c1cccc(Cl)c1)CCN(C)C3,102*,TTR inh HuH7=-9;TTR act confirm=1
CCC(C)[C@H](NC(=O)[C@@H]1CSC2c3ccccc3C(=O)N21)C(=O)NC1CCCC1 (stereo partly specified),-1,
O=C(NNC(=O)c1cnccn1)c1ccc(Cl)cc1,-2,
Cc1cc(C)c(N(CC(=O)NCc2ccccc2)C(=O)c2csnn2)c(C)c1,0,
COc1ccc(/C=N/NC(=O)C(N)=O)c(OC)c1OC,13*,TTR inh HuH7=-4;TTR act confirm=0
O=C(N1CCC(C(O)(c2ccccc2)c2ccccc2)CC1)n1ncc(C(O)(c2ccccc2)c2ccccc2)n1,-3,

# Screening data (PubChem BioAssay)
